The full data set covers some 8,800 targets. This sample favours those with a hit. About 0.5% of all pairs of compound and target were hits.
Legend:
Experiment in all cases: log2 fold change, soluble protein after heating vs DMSO (PISA); higher = thermal stabilisation; K562 lysate, 10 uM; active = over 0.2 and 3.5 SD of the protein, either way, in both replicates (recomputed)
erlotinib = compound: C#Cc1cccc(Nc2ncnc3cc(OCCOC)c(OCCOC)cc23)c1 [erlotinib]
Summary of the method: (§1)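 Log-two fold change in thermal stability relative to solvent controls is reported from duplicates. For each sample, crude K562 extract from dounce-homogenised pellets in PBS pH 7.4 with 1 mM MgCl2, at 1 mg/mL protein, was treated with 10 μM compound for 30 min. Aliquots heated for 3 min across 48°C-58°C were pooled, brought to 0.5% NP-40 at 4°C and cleared at 21,000xg for 90 min. The supernatant was quantified by TMTpro 16plex LC-MS/MS with channel sums equalised.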

[1] = compound: C/C(=N\NC(=O)C1=CC(=CC=C1)S(=O)(=O)N2CCOCC2)/C3=C(C=CC(=C3)Cl)O
Summary of the method: as §1

[2] = compound: C1=CC(=CC=C1C2=NC3=C(N2)C=C(C=C3)C(=O)N)OC4=CC=C(C=C4)Cl
Summary of the method: as §1

[3] = compound: C1=CC2=C(C=CC(=C2)/C=C\3/C(=O)NC(=NCC4=CC=CS4)S3)N=C1
Summary of the method: as §1

[4] = compound: C1=CC2=NC=CN=C2C=C1/C=C/3\C(=O)NC(=O)S3
Summary of the method: as §1

[5] = compound: C1=CC=C(C=C1)C2=NC(=C(N2)C3=CC=NC=C3)C4=CC(=C(C=C4)Cl)O
Summary of the method: as §1

[6] = compound: C1=CC=C2C(=C1)C3=NNC4=CC=CC(=C43)C2=O
Summary of the method: as §1

[7] = compound: C1CCN(C1)C(=O)NC2=CC=CC(=C2)NC3=NC=C(C(=N3)NCCC4=CN=CN4)Br
Summary of the method: as §1

[8] = compound: C1CN(CCC1(CC2=CC=C(C=C2)Cl)N)C3=NC=NC4=C3C=CN4
Summary of the method: as §1

IRAK-1-4 Inhibitor I = compound: C1COCCN1CCN2C3=CC=CC=C3N=C2NC(=O)C4=CC(=CC=C4)[N+](=O)[O-] [IRAK-1-4 Inhibitor I]
Summary of the method: as §1

ibrutinib = compound: C=CC(=O)N1CCC[C@@H](n2nc(-c3ccc(Oc4ccccc4)cc3)c3c(N)ncnc32)C1 [ibrutinib]
Summary of the method: as §1

[9] = compound: CC(=O)c1cnc2ccc(-c3cc(Cl)c(O)c(Cl)c3)nc2c1N[C@H]1CC[C@H](CN(C)C)CC1
Summary of the method: as §1

ralimetinib = compound: CC(C)(C)Cn1c(N)nc2ccc(-c3[nH]c(C(C)(C)C)nc3-c3ccc(F)cc3)nc21 [ralimetinib]
Summary of the method: as §1

[10] = compound: CC(C)(O)CC(=O)NCCn1ccc2ncnc(Nc3ccc(Oc4cccc(C(F)(F)F)c4)c(Cl)c3)c21
Summary of the method: as §1

[11] = compound: CC(C)C1=C2N=C(C=C(N2N=C1)NCC3=CC=CC=C3)NCCCCCCN
Summary of the method: as §1

[12] = compound: CC1=C(C(CC(=O)N1)C2=CC=C(C=C2)C(F)(F)F)C(=O)NC3=C(C=C4C(=C3)C=NN4)F
Summary of the method: as §1

[13] = compound: CC1=C(C2=C(C=C1)C(=O)C3=CC=CC=C3N2CCCN)C
Summary of the method: as §1

[14] = compound: CC1=C(C=C(C=C1)NC(=O)C2=CC(=CC=C2)C(C)(C)C#N)NC3=CC4=C(C=C3)N=CN(C4=O)C
Summary of the method: as §1

[15] = compound: CC1=C(C=C(C=C1)NC(=O)C2=CC(=CC=C2)N(C)C)NC(=O)C3=CC=C(C=C3)O
Summary of the method: as §1

[16] = compound: CC1=CC=C(C=C1)SC2=C3C=C(SC3=CN=C2)C(=O)N
Summary of the method: as §1

Measured: log2 fold change

IRF2BPL (UniProt Q9H1B7)
Chain of UniProt Q9H1B7 (Q9H1B7 whole entry, looked up): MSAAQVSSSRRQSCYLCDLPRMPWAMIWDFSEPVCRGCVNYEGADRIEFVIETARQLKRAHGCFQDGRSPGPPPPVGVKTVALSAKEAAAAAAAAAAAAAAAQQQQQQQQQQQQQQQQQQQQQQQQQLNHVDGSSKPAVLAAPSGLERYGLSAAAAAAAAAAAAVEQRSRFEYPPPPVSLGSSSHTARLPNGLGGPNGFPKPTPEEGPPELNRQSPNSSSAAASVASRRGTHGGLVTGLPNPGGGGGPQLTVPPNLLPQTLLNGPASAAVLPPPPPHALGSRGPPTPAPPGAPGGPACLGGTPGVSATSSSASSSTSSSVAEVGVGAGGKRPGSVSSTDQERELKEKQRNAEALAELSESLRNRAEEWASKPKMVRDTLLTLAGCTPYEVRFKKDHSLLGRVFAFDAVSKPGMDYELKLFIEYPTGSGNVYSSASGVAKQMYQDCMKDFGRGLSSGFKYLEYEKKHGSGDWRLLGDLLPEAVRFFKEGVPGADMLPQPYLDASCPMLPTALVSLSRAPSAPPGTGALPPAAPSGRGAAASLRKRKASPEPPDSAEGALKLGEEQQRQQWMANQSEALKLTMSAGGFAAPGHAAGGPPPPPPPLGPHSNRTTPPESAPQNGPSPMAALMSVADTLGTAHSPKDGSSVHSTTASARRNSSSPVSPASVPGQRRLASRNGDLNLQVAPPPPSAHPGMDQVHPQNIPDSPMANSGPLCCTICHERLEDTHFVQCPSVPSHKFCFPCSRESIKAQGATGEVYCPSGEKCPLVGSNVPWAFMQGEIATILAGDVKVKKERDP
inactive: erlotinib 0.024 | [1] 0.102 | [2] 0.037 | [3] 0.022 | [4] -0.034 | [5] 0.002 | [6] -0.008 | [7] -0.002 | [8] 0.027 | IRAK-1-4 Inhibitor I -0.027 | ibrutinib 0.052 | [9] 0.004 | ralimetinib 0.039 | [10] 0.026 | [11] -0.026 | [12] 0.02 | [13] -0.018 | [14] 0.045 | [15] 0.029 | [16] -0.038

HMGCS1 (UniProt Q01581)
inactive: erlotinib -0.003 | [1] -0.035 | [2] 0.006 | [3] -0.001 | [4] -0.005 | [5] 0.014 | [6] 0.004 | [7] 0.003 | [8] 0.012 | IRAK-1-4 Inhibitor I -0.009 | ibrutinib -0.012 | [9] -0.006 | ralimetinib 0.012 | [10] -0.01 | [11] -0.001 | [12] -0.011 | [13] 0.013 | [14] -0.001 | [15] 0.006 | [16] 0.015

KCT2 (UniProt Q8NC54)
Chain of UniProt Q8NC54 (Q8NC54 whole entry, looked up): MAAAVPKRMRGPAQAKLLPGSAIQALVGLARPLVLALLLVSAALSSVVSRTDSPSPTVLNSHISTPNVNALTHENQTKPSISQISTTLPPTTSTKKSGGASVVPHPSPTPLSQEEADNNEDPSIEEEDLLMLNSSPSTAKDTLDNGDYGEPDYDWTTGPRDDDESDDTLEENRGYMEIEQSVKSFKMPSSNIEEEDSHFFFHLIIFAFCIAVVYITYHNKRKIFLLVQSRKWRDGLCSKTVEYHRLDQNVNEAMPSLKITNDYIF
inactive: erlotinib -0.05 | [1] 0.098 | [2] 0.041 | [3] 0.017 | [4] 0.055 | [5] 0 | [6] -0.026 | [7] 0.021 | [8] 0.01 | IRAK-1-4 Inhibitor I 0.031 | ibrutinib 0.025 | [9] 0.018 | ralimetinib 0.038 | [10] -0.076 | [11] -0.015 | [12] 0.008 | [13] -0.034 | [14] -0.025 | [15] 0.004 | [16] -0.024

HDAC3 (UniProt O15379)
inactive: erlotinib 0.061 | [1] -0.035 | [2] 0.056 | [3] -0.008 | [4] -0.001 | [5] 0.01 | [6] 0.019 | [7] -0.017 | [8] 0.029 | IRAK-1-4 Inhibitor I 0.028 | ibrutinib -0.004 | [9] 0 | ralimetinib 0.043 | [10] 0.018 | [11] -0.029 | [12] -0.03 | [13] 0 | [14] -0.003 | [15] -0.082 | [16] -0.007

HAUS2 (UniProt Q9NVX0)
Chain of UniProt Q9NVX0 (Q9NVX0 whole entry, looked up): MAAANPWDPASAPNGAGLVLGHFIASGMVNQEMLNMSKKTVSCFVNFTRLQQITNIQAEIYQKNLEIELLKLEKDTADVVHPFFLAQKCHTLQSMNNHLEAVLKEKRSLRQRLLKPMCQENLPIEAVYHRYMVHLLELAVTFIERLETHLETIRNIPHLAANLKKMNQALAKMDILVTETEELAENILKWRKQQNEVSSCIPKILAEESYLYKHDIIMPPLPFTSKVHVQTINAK
inactive: erlotinib 0 | [1] 0.045 | [2] -0.12 | [3] 0.116 | [4] -0.02 | [5] 0.03 | [6] 0.031 | [7] -0.015 | [8] 0.026 | IRAK-1-4 Inhibitor I 0.003 | ibrutinib 0.145 | [9] 0.1 | ralimetinib 0.054 | [10] 0.058 | [11] 0.003 | [12] 0.026 | [13] -0.079 | [14] -0.017 | [15] 0.023 | [16] -0.021

IRF2BP1 (UniProt Q8IU81)
Chain of UniProt Q8IU81 (Q8IU81 whole entry, looked up): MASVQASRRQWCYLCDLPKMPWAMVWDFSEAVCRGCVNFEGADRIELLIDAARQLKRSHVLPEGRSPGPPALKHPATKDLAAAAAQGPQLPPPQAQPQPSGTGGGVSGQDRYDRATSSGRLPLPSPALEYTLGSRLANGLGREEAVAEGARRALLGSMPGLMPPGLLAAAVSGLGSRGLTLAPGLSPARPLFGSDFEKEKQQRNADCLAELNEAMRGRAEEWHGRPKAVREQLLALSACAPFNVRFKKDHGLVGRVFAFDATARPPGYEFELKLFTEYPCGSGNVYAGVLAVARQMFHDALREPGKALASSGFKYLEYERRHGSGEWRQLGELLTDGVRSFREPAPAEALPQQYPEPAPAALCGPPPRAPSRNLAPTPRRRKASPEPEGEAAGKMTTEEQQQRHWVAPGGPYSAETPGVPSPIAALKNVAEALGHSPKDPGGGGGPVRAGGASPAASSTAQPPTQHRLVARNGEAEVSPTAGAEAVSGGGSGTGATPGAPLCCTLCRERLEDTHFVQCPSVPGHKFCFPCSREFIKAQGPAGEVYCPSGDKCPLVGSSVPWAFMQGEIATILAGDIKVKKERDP
inactive: erlotinib -0.024 | [1] -0.114 | [2] 0.022 | [3] -0.016 | [4] 0.021 | [5] -0.039 | [6] -0.021 | [7] -0.057 | [8] 0.006 | IRAK-1-4 Inhibitor I -0.018 | ibrutinib 0.003 | [9] 0.027 | ralimetinib 0.008 | [10] 0.02 | [11] 0.006 | [12] -0.016 | [13] -0.027 | [14] 0.02 | [15] -0.001 | [16] -0.038

HAUS6 (UniProt Q7Z4H7)
Chain of UniProt Q7Z4H7 (Q7Z4H7 whole entry, looked up): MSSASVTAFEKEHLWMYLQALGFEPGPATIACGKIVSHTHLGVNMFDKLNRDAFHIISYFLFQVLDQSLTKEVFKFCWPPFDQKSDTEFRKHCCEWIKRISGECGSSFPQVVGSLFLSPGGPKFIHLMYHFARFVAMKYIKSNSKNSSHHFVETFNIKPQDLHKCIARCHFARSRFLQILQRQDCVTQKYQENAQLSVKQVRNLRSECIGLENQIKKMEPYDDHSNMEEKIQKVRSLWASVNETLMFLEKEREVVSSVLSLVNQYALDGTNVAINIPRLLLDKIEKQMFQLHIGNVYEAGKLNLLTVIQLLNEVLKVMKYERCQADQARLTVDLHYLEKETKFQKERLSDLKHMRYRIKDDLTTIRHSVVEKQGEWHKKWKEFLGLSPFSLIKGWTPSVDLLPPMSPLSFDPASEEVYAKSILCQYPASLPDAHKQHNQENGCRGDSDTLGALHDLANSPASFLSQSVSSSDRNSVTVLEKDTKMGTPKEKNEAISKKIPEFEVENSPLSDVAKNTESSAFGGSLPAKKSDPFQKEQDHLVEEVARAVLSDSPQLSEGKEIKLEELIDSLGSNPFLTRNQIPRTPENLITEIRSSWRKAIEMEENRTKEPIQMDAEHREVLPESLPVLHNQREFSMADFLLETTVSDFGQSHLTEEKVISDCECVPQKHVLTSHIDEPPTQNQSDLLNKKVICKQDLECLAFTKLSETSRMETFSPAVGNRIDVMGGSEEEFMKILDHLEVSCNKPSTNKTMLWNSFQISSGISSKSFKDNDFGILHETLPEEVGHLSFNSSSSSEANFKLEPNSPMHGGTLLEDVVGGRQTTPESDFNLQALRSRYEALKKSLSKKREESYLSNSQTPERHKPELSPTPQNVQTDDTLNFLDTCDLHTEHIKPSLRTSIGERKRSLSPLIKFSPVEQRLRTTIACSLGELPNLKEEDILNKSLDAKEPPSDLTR
inactive: erlotinib 0.031 | [1] 0.102 | [2] -0.038 | [3] -0.035 | [4] -0.008 | [5] 0.019 | [6] 0.024 | [7] -0.015 | [8] 0.039 | IRAK-1-4 Inhibitor I 0.017 | ibrutinib 0.025 | [9] -0.054 | ralimetinib 0.027 | [10] -0.003 | [11] -0.015 | [12] 0.029 | [13] 0.01 | [14] -0.008 | [15] 0.073 | [16] 0.078

ICAM2 (UniProt P13598)
Chain of UniProt P13598 (P13598 whole entry, looked up): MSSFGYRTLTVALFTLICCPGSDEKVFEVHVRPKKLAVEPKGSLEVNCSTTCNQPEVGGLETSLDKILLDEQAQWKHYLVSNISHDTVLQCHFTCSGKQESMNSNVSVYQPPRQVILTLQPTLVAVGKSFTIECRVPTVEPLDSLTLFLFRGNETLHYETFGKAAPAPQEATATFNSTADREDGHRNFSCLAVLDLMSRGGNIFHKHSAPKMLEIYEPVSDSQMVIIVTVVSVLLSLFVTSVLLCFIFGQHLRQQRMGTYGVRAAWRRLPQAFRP
inactive: erlotinib 0.004 | [1] -0.022 | [2] 0.023 | [3] -0.029 | [4] -0.01 | [5] -0.011 | [6] 0.021 | [7] 0.032 | [8] 0.005 | IRAK-1-4 Inhibitor I 0.061 | ibrutinib 0.058 | [9] 0.043 | ralimetinib 0.001 | [10] -0.019 | [11] -0.016 | [12] 0.005 | [13] 0.012 | [14] 0.023 | [15] -0.028 | [16] -0.028

IMPACT (UniProt Q9P2X3)
inactive: erlotinib -0.03 | [1] 0.13 | [2] 0.014 | [3] 0.083 | [4] 0.043 | [5] 0.056 | [6] 0.001 | [7] 0.06 | [8] -0.082 | IRAK-1-4 Inhibitor I -0.076 | ibrutinib -0.19 | [9] -0.075 | ralimetinib 0.061 | [10] 0.001 | [11] -0.065 | [12] 0.289 | [13] 0.034 | [14] 0.146 | [15] 0.14 | [16] -0.052

HMGB1 (UniProt P09429)
Chain of UniProt P09429 (P09429 whole entry, looked up): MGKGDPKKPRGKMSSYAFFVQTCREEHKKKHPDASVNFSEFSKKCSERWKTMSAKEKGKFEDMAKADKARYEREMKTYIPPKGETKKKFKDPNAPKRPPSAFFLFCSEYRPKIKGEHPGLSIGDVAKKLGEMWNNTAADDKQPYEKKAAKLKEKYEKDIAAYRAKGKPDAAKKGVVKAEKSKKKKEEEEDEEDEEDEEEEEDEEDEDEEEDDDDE
inactive: erlotinib -0.024 | [1] -0.017 | [2] -0.021 | [3] -0.03 | [4] -0.001 | [5] 0.035 | [6] 0.007 | [7] 0.012 | [8] 0.001 | IRAK-1-4 Inhibitor I -0.015 | ibrutinib -0.012 | [9] -0.013 | ralimetinib -0.102 | [10] 0.057 | [11] 0.032 | [12] -0.022 | [13] -0.002 | [14] 0.036 | [15] -0.077 | [16] -0.098

HACE1 (UniProt Q8IYU2)
inactive: erlotinib 0.033 | [1] 0.083 | [2] 0.106 | [3] -0.019 | [4] 0.017 | [5] -0.189 | [6] -0.174 | [7] -0.069 | [8] 0.055 | IRAK-1-4 Inhibitor I 0.032 | ibrutinib -0.034 | [9] -0.062 | ralimetinib 0 | [10] -0.056 | [11] 0.041 | [12] -0.042 | [13] -0.042 | [14] -0.07 | [15] 0.08 | [16] 0.01

HERC2 (UniProt O95714)
inactive: erlotinib 0.014 | [1] 0.174 | [2] 0.115 | [3] 0.007 | [4] 0.01 | [5] 0.042 | [6] -0.061 | [7] -0.016 | [8] -0.001 | IRAK-1-4 Inhibitor I -0.033 | ibrutinib 0.001 | [9] 0.053 | ralimetinib 0.002 | [10] 0.02 | [11] 0.082 | [12] 0.028 | [13] -0.063 | [14] 0.021 | [15] 0.041 | [16] 0.015

INTS3 (UniProt Q68E01)
Chain of UniProt Q68E01 (Q68E01 whole entry, looked up): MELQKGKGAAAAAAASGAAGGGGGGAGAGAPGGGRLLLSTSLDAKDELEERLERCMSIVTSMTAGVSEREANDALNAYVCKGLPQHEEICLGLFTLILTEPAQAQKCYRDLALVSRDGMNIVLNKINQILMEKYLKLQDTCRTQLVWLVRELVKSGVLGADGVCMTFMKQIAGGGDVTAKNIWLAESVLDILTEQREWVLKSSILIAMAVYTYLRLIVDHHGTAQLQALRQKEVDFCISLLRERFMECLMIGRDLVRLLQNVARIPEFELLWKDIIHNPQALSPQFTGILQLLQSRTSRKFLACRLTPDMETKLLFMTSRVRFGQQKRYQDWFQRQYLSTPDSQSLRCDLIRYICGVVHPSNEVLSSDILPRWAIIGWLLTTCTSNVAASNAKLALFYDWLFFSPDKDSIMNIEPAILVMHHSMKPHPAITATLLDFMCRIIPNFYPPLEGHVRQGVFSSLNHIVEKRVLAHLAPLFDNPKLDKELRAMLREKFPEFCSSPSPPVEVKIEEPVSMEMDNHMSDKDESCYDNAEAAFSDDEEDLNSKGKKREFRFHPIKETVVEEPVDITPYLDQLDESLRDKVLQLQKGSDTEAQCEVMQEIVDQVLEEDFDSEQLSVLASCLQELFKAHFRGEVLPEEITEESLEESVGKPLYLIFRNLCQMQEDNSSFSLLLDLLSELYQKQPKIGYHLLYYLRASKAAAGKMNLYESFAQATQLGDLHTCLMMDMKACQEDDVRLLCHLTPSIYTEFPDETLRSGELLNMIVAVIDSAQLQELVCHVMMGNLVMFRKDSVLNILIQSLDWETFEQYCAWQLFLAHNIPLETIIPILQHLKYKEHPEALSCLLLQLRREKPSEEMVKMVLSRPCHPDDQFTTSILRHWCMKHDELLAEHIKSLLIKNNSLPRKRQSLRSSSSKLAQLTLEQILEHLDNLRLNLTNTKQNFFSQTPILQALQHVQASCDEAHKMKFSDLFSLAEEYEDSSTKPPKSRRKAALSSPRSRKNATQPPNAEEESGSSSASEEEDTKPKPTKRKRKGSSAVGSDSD
inactive: erlotinib 0.015 | [1] 0.035 | [2] 0.021 | [3] -0.002 | [4] -0.008 | [5] -0.043 | [6] -0.005 | [7] 0.026 | [8] -0.083 | IRAK-1-4 Inhibitor I 0.016 | ibrutinib 0.044 | [9] 0.024 | ralimetinib 0.019 | [10] -0.032 | [11] 0.032 | [12] -0.035 | [13] 0.004 | [14] 0.009 | [15] 0.025 | [16] -0.032

HIST2H2AA3 (UniProt Q6FI13)
inactive: erlotinib -0.012 | [1] -0.956 | [2] 0.002 | [3] -0.054 | [4] -0.05 | [5] 0.126 | [6] 0.012 | [7] 0.083 | [8] 0.019 | IRAK-1-4 Inhibitor I -0.055 | ibrutinib -0.011 | [9] -0.014 | ralimetinib -0.112 | [10] 0.065 | [11] 0 | [12] -0.012 | [13] 0.028 | [14] -0.046 | [15] 0.032 | [16] 0.045

GSTCD (UniProt Q8NEC7)
Chain of UniProt Q8NEC7 (Q8NEC7 whole entry, looked up): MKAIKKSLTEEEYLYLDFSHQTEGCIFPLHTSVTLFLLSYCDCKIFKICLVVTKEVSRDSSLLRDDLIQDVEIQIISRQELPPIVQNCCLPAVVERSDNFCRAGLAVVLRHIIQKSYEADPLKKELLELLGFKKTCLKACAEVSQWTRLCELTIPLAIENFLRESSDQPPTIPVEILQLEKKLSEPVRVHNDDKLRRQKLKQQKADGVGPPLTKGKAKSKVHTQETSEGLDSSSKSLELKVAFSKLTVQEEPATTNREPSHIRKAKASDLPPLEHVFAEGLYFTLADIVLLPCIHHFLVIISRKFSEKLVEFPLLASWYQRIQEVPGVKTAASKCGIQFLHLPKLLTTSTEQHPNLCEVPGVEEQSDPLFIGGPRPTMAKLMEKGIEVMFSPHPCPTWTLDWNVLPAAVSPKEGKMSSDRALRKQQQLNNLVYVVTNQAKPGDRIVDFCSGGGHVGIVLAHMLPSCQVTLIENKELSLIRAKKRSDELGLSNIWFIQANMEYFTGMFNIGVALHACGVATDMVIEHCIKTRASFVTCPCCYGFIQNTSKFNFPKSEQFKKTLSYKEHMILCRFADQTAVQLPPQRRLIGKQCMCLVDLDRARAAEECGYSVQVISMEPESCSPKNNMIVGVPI
inactive: erlotinib 0.041 | [1] -0.017 | [2] -0.037 | [3] 0.033 | [4] -0.027 | [5] 0.012 | [6] -0.021 | [7] -0.028 | [8] 0.005 | IRAK-1-4 Inhibitor I -0.055 | ibrutinib 0.057 | [9] -0.01 | ralimetinib 0.033 | [10] -0.023 | [11] -0.038 | [12] 0.044 | [13] -0.04 | [14] 0.051 | [15] -0.003 | [16] 0.011

IFNGR1 (UniProt P15260)
inactive: erlotinib 0.06 | [1] -0.064 | [2] 0.07 | [3] -0.134 | [4] -0.127 | [5] -0.021 | [6] -0.264 | [7] -0.075 | [8] 0.073 | IRAK-1-4 Inhibitor I 0.107 | ibrutinib -0.033 | [9] -0.12 | ralimetinib -0.018 | [10] -0.256 | [11] -0.014 | [12] 0.162 | [13] -0.077 | [14] 0.017 | [15] 0.073 | [16] -0.213
